Inconclusive results are not listed. The source made the active and inactive calls. Calls come from the whole dose curve; as a rule, active = well fitted curve in the direction sought with a large enough effect; inconclusive = small, poorly fitted or top-dose-only effect, or another doubt; inactive = no such curve, though single readings can be large; an effect the other way counts as inactive or inconclusive. Residues, ends and D or L forms follow the SMILES beside them. *: point of attachment. Cbz = O=C(OCc1ccccc1)*
Columns and labels:
[1] = qHTS of pediatric cancer cell lines to identify multiple opportunities for drug repurposing: Primary screen for MG 63 (6-TG R) cells (AID 1347105); note: nearly all actives have a fitted effect of over 50% in size
Procedure, shortened: (§1)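 Readout: CellTiter-Glo luminescence, 48 h treatment. Controls DMSO (neutral) and bortezomib 2.3 µM final (positive). Potency and efficacy taken from primary-screen concentration-response curves.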

[2] = qHTS of pediatric cancer cell lines to identify multiple opportunities for drug repurposing: Primary screen for control Hh wild type fibroblast cells (AID 1347106); note: nearly all actives have a fitted effect of over 55% in size;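 for activity change, negative = cytotoxic: a drop in luminescence marks cytotoxicity and a rise apparent proliferation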
Procedure, shortened: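 Cells (500-1,000/well) in growth media were settled 5 h at 37 degrees C, then given compounds for 48 h. Viability was read as CellTiter-Glo luminescence. Primary runs used MIPE at 11 points (0.78 nM-46 µM) and NPC at 8 points (0.59 nM-46 µM); follow-ups used 11 points.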

[3] = qHTS of pediatric cancer cell lines to identify multiple opportunities for drug repurposing: Primary screen for Rh30 cells (AID 1347107); note: nearly all actives have a fitted effect of over 75% in size
Procedure, shortened: (§2)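 Cells (500-1,000/well) rested 5 h, then received compounds for 48 h; metabolically active cells were measured by CellTiter-Glo luminescence. Final concentrations spanned up to 46 µM (MIPE, 11-point) or 0.59 nM-46 µM (NPC, 8-point) in primary screens, 11-point in follow-ups.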

[4] = qHTS of pediatric cancer cell lines to identify multiple opportunities for drug repurposing: Primary screen for Rh41 cells (AID 1347108); note: nearly all actives have a fitted effect of over 70% in size;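 for activity change, negative = cytotoxic: luminescence drop marks cytotoxic hits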
Procedure, shortened: as §1

[5] = qHTS of pediatric cancer cell lines to identify multiple opportunities for drug repurposing: Confirmatory screen for NB1643 cells (AID 1347109); note: nearly all actives have a fitted effect of over 45% in size
Procedure, shortened: as §2

[6] = qHTS of pediatric cancer cell lines to identify multiple opportunities for drug repurposing: Confirmatory screen for A673 cells (AID 1347110);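 note: cells exposed to compound for 48 h before the viability read; nearly all actives have a fitted effect of over 65% in size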
Procedure, shortened: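 qHTS titration format: primary MIPE 0.78 nM-46 µM (11 pts), NPC 0.59 nM-46 µM; confirmation 11 pts. 48 h, CTG luminescence.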

[7] = qHTS of pediatric cancer cell lines to identify multiple opportunities for drug repurposing: Confirmatory screen for SK-N-MC cells (AID 1347111);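 note: cells exposed to compound for 48 h before the readout; nearly all actives have a fitted effect of over 70% in size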
Procedure, shortened: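 Seed 500-1,000 cells/well; rest 5 h at 37 degrees C. Pin-transfer compounds, 11-point titration. Incubate 48 h. Add CellTiter-Glo, 15 min RT, read luminescence.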

[8] = qHTS of pediatric cancer cell lines to identify multiple opportunities for drug repurposing: Confirmatory screen for BT-12 cells (AID 1347112); note: nearly all actives have a fitted effect of over 55% in size
Procedure, shortened: as §2

[9] = qHTS of pediatric cancer cell lines to identify multiple opportunities for drug repurposing: Confirmatory screen for LAN-5 cells (AID 1347113); note: nearly all actives have a fitted effect of over 65% in size
Procedure, shortened: as §2

[10] = qHTS of pediatric cancer cell lines to identify multiple opportunities for drug repurposing: Confirmatory screen for DAOY cells (AID 1347114); note: nearly all actives have a fitted effect of over 65% in size
Procedure, shortened: (§3)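 Viability measured as metabolically active cells via CellTiter-Glo luminescence following 48 hours of compound exposure, 11-point dilutions in confirmatory testing. 500-1,000 cells/well plated 5 hours before dosing; controls were DMSO and 2.3 µM bortezomib.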

[11] = qHTS of pediatric cancer cell lines to identify multiple opportunities for drug repurposing: Confirmatory screen for NB-EBc1 cells (AID 1347115);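 note: cells exposed to compound for 48 h before the viability read; nearly all actives have a fitted effect of over 45% in size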
Procedure, shortened: as §2

[12] = qHTS of pediatric cancer cell lines to identify multiple opportunities for drug repurposing: Confirmatory screen for SJ-GBM2 cells (AID 1347116); note: nearly all actives have a fitted effect of over 60% in size
Procedure, shortened: as §3

[13] = qHTS of pediatric cancer cell lines to identify multiple opportunities for drug repurposing: Confirmatory screen for BT-37 cells (AID 1347117); conditions: BT-37 pediatric cancer cells, viability; activity change, negative = cytotoxic: at 45.9 µM (top of the series); note: nearly all actives have a fitted effect of over 55% in size
Procedure, shortened: as §2

[14] = qHTS of pediatric cancer cell lines to identify multiple opportunities for drug repurposing: Confirmatory screen for TC32 cells (AID 1347118);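 note: cells exposed to compound for 48 h before the read; nearly all actives have a fitted effect of over 65% in size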
Procedure, shortened: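 Luminescent CellTiter-Glo read-out of metabolically active TC32 cells after 48 h compound exposure. Primary: MIPE 11-point, 0.78 nM–46 µM; NPC 8-point, 0.59 nM–46 µM. Confirmatory: 11-point dilutions.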

[15] = qHTS of pediatric cancer cell lines to identify multiple opportunities for drug repurposing: Confirmatory screen for MG 63 (6-TG R) cells (AID 1347119); note: nearly all actives have a fitted effect of over 55% in size
Procedure, shortened: as §2

[16] = qHTS of pediatric cancer cell lines to identify multiple opportunities for drug repurposing: Confirmatory screen for U-2 OS cells (AID 1347122); note: nearly all actives have a fitted effect of over 65% in size
Procedure, shortened: as §2

[17] = qHTS of pediatric cancer cell lines to identify multiple opportunities for drug repurposing: Confirmatory screen for Rh41 cells (AID 1347123); note: nearly all actives have a fitted effect of over 60% in size
Procedure, shortened: as §2

[18] = qHTS of pediatric cancer cell lines to identify multiple opportunities for drug repurposing: Confirmatory screen for RD cells (AID 1347124)
Procedure, shortened: as §2

[19] = qHTS of pediatric cancer cell lines to identify multiple opportunities for drug repurposing: Confirmatory screen for Rh18 cells (AID 1347125); note: nearly all actives have a fitted effect of over 55% in size
Procedure, shortened: as §2

[20] = qHTS of pediatric cancer cell lines to identify multiple opportunities for drug repurposing: Confirmatory screen for control Hh wild type fibroblast cells (AID 1347121); note: nearly all actives have a fitted effect of over 70% in size
Procedure, shortened: as §2

Measured: Potency
Potency is the fitted concentration of half-maximal effect.

O=C(Nc1ccc(Oc2ccnc3[nH]ccc23)c(F)c1)c1cccn(-c2ccc(F)cc2)c1=O
inactive: [1] | [2] | [3] | [4]

OCCN1C[C@H](O)[C@@H](O)[C@H](O)[C@@H]1CO
inactive: [1] | [2] | [3] | [4]

C[C@@]12C[C@@]3(O)O[C@@H](O1)[C@]1(COC(=O)c4ccccc4)[C@@H]3C[C@@]12O[C@@H]1O[C@H](CO)[C@@H](O)[C@H](O)[C@@H]1O
inactive: [1] | [2] | [3] | [4]

CC1(C)O[C@@H]2C[C@H]3[C@@H]4CCC5=CC(=O)C=C[C@]5(C)[C@@H]4[C@@H](O)C[C@]3(C)[C@]2(C(=O)CO)O1
not listed: [20]
inactive: all other assays above

CN[C@H]1[C@@H](O)[C@@H]2O[C@@H]3O[C@H](C)CC(=O)[C@]3(O)O[C@@H]2[C@@H](NC)[C@H]1O
active: [1] 9350 nM | [2] 3720 nM | [3] 296 nM | [4] 1180 nM
not listed: [7] | [8] | [14] | [15] | [20]
inactive: all other assays above

CCCCC(=O)O[C@]1(C(=O)CO)[C@@H](C)C[C@H]2[C@@H]3CCC4=CC(=O)C=C[C@]4(C)[C@@]3(F)[C@@H](O)C[C@@]21C
active: [7] 18500 nM
not listed: [8] | [11] | [14] | [20]
inactive: all other assays above

N#CNC(=NCCCCCCOc1ccc(Cl)cc1)Nc1ccncc1
inactive: [2]
active: [1] 14800 nM | [3] 5.9 nM | [4] 5.9 nM | [5] 14.7 nM | [6] 11.7 nM | [7] 14.7 nM | [9] 11.7 nM | [10] 165 nM | [12] 41.4 nM | [13] 18.5 nM | [14] 4.1 nM | [16] 293 nM | [17] 16.5 nM | [18] 36.9 nM | [19] 46.5 nM

Nc1nc2c(c(=O)[nH]1)N(C=O)[C@H](CNc1ccc(C(=O)N[C@@H](CCC(=O)O)C(=O)O)cc1)CN2
active: [7] 10400 nM | [14] 10400 nM
not listed: [6] | [20]
inactive: all other assays above

CC(C=CC(=O)NO)=C[C@@H](C)C(=O)c1ccc(N(C)C)cc1
active: [1] 2350 nM | [2] 10500 nM | [3] 7430 nM | [4] 1480 nM | [5] 585 nM | [6] 827 nM | [7] 185 nM | [9] 414 nM | [10] 2330 nM | [12] 2080 nM | [13] 827 nM | [14] 414 nM | [15] 1170 nM | [20] 6570 nM | [16] 657 nM | [17] 1470 nM | [18] 1310 nM | [19] 928 nM

c1ccc2c(Oc3nc(Nc4ccc(N5CCOCC5)cc4)c4ncn(C5CCCCC5)c4n3)cccc2c1
inactive: [1] | [2] | [3] | [4]

CC(C)C[C@@H](C=O)NC(=O)[C@H](CC(C)C)NC(=O)[C@H](CC(C)C)NC(=O)OCc1ccccc1 (Cbz-Leu-Leu-Leu-aldehyde)
active: [1] 372 nM | [2] 2960 nM | [3] 3720 nM | [4] 1480 nM | [5] 1170 nM | [7] 369 nM | [8] 1170 nM | [9] 1040 nM | [10] 737 nM | [12] 1040 nM | [13] 585 nM | [14] 827 nM | [15] 585 nM | [16] 2080 nM | [17] 1170 nM | [18] 657 nM | [19] 1650 nM

CCOC(=O)N1CCN([N+]([O-])=NOc2ccc([N+](=O)[O-])cc2[N+](=O)[O-])CC1
active: [1] 18700 nM | [4] 4180 nM
inactive: [2] | [3]

C=C1C(=CC=C2CCC[C@]3(C)[C@@H]([C@H](C)CCCC(C)(C)O)CC[C@@H]23)C[C@@H](O)C[C@@H]1O
inactive: [2] | [5] | [9] | [12] | [13] | [17] | [18] | [19]
active: [1] 11800 nM | [4] 5900 nM

COc1cc2c(Nc3ccc(Cl)c(Cl)c3F)ncnc2cc1OCC1C[C@@H]2CN(C)C[C@H]2C1
active: [1] 14800 nM | [2] 20900 nM | [4] 9350 nM

Cn1cnc(=N)c2[nH]cnc21
active: [1] 1480 nM | [3] 14800 nM | [4] 469 nM
inactive: [2] | [7] | [9] | [10] | [11] | [13] | [14] | [15] | [19]

CC(C)N1[N]C(=C2C=c3cc(O)ccc3=N2)c2c(N)ncnc21
active: [1] 1180 nM | [3] 5900 nM | [4] 1050 nM | [5] 10400 nM | [6] 4140 nM | [7] 2330 nM | [8] 13100 nM | [9] 2930 nM | [10] 5220 nM | [11] 4140 nM | [12] 4140 nM | [13] 1310 nM | [14] 1170 nM | [15] 414 nM | [16] 2330 nM | [17] 522 nM | [18] 11700 nM | [19] 6570 nM

COc1ccc(S(=O)(=O)Nc2cc(-c3c(O)ccc4ccccc34)c(O)c3ccccc23)cc1
active: [1] 18700 nM | [4] 18700 nM
inactive: [2]

C=C(C)[C@@H]1CC[C@]2(C(=O)O)CC[C@]3(C)[C@H](CC[C@@H]4[C@@]5(C)CC[C@H](O)C(C)(C)[C@@H]5CC[C@]43C)[C@@H]12
inactive: [1] | [2] | [4]

COc1cc(C(=O)NC2CCN(C)CC2)ccc1Nc1ncc2c(n1)N(C1CCCC1)CCC(=O)N2C(C)C
active: [1] 2960 nM | [4] 14800 nM
inactive: [2]

CC(=O)O[C@H]1C[C@@H]2CC[C@H]3[C@H]4C[C@H]([N+]5(C)CCCCC5)[C@@H](OC(C)=O)[C@@]4(C)CC[C@@H]3[C@@]2(C)C[C@H]1N1CCCCC1
active: [7] 3290 nM | [8] 7370 nM | [9] 4140 nM | [12] 14700 nM | [13] 3290 nM | [14] 2330 nM | [17] 7370 nM | [19] 10400 nM
inactive: [1] | [2] | [15] | [16] | [18]

COC(=O)C1C2CC3c4[nH]c5cc(OC)ccc5c4CCN3CC2CC(OC(=O)c2cc(OC)c(OC)c(OC)c2)C1OC (stereo not given)
inactive: [1] | [2] | [3] | [20]
active: [5] 5220 nM | [7] 369 nM | [9] 14700 nM | [13] 1470 nM | [16] 20800 nM | [17] 11700 nM | [19] 16500 nM

CC(C)[C@H](CO)Nc1nc(Nc2cccc(Cl)c2)c2ncn(C(C)C)c2n1
inactive: [2]
active: [1] 2960 nM | [4] 11800 nM

O=C(C=CC=Cc1ccc2c(c1)OCO2)N1CCCCC1
active: [6] 16500 nM | [7] 8270 nM | [14] 10400 nM
not listed: [5] | [9]
inactive: all other assays above

CNC(=O)c1ccc(Nc2cc(Nc3ccccc3S(=O)(=O)C(C)C)c3cc[nH]c3n2)nc1
active: [1] 5900 nM | [4] 5900 nM | [5] 1470 nM | [7] 2610 nM | [8] 13100 nM | [9] 2930 nM | [10] 5850 nM | [12] 10400 nM | [13] 6570 nM | [14] 1850 nM | [15] 1040 nM | [17] 5850 nM | [18] 9270 nM | [19] 18500 nM
inactive: [2]

O=C(NCc1ccccc1)[C@H](Cc1ccccc1)NC(=O)[C@@H]1O[C@@H]1C(=O)NCCc1ccc(O)cc1
inactive: [1] | [2] | [3] | [4] | [12] | [16] | [18] | [19]
active: [6] 10400 nM | [14] 165 nM

CC(=CC(=O)Nc1ccccc1C(=O)O)c1ccc2ccccc2c1
inactive: [1] | [3]

CC(C(C)N1CC(=O)NC(=O)C1)N1CC(=O)NC(=O)C1 (stereo not given)
active: [7] 2930 nM | [13] 9270 nM | [14] 4140 nM | [15] 5220 nM
not listed: [5] | [6] | [8] | [11] | [12] | [20]
inactive: all other assays above

C#C[C@]1(O)CC[C@@H]2[C@@H]3CCc4cc(O)ccc4[C@H]3CC[C@@]21C
active: [1] 23500 nM | [4] 23500 nM
inactive: [2]

Reference: PubChem BioAssay (NCATS)
